Legend:
[1] = molecular target: Tumor necrosis factor receptor superfamily member 10B (Homo sapiens) (UniProt O14763); experiment: caspase-8 TRAIL sensitization, hit retest, confirmation, cell-based, NB7+caspase-8, with/without TRAIL, luminescence panel (AID 651596); conditions: NB7 neuroblastoma + caspase-8, TRAIL sensitization, luminescence viability, with TRAIL, mean of runs, at 10 µM, stronger effect = higher value
[2] = as above; conditions: NB7 neuroblastoma + caspase-8, without TRAIL, luminescence viability, without TRAIL, mean of runs, at 10 µM

Sequence of Tumor necrosis factor receptor superfamily member 10B (Homo sapiens) (O14763 whole entry, looked up): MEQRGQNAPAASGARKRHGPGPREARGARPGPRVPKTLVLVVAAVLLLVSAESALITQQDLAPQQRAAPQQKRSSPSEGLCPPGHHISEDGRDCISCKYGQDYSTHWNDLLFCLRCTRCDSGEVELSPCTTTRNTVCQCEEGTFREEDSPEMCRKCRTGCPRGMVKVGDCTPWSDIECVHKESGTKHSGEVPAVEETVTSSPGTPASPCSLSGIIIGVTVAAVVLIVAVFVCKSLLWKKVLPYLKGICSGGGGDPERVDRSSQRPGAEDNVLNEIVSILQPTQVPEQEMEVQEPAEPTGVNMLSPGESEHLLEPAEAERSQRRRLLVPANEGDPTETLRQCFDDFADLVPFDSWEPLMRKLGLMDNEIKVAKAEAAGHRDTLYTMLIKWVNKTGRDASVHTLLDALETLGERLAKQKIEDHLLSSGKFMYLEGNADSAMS

Compound	activity [1] [%]	activity [2] [%]
O=C(Nc1nnc(-c2ccccc2)o1)NC1CCCCC1	34.9	55.4
Cc1ccsc1C(=O)Nc1ccc2c(c1)OCCO2	53.2	45.1
Cc1cccc(NC(=S)NNC(=O)c2ccc3c(c2)OCO3)c1	39.1	49.8
Cc1nc2c(-c3ccccc3)cnn2c(N)c1-c1ccccc1	92.6	90.9
CC(=C/c1ccccc1)/C=N/NC(=O)c1cccs1	56	51.2
COc1cc(C(=O)Nc2nc3ccccc3[nH]2)ccc1OC(F)F	78.9	69.4
Cc1c(C(=O)N2CCc3ccccc32)oc2ccccc12	48.2	41
Cc1cc(C)c(C#N)c(SCc2nc3ccccc3c(=O)[nH]2)n1	82.8	82.5
CCN1CCC(O)(/C=C/c2ccc(C(C)C)cc2)C(C(=O)/C=C/c2ccc(C(C)C)cc2)C1 (stereo not given)	87.8	82.8
CCC1CCCCN1Cc1nc(Cc2ccccc2Cl)no1 (stereo not given)	-9.55	-33.1

Reference: PubChem BioAssay
